Laboratory results as given in PubChem BioAssay AID430 (Sanford-Burnham Center for Chemical Genomics, 2006).
The whole screen tested about 63,000 compounds, of which about 1,100 (1.7%) were called active. Many of the other results were omitted from the sample, so actives are more common in it than they were. Results with a measured potency or affinity are listed apart. Unmarked numbers belong to inactive results. Cut-off read from the data, not from the text of the source: active = cytotoxicity above about 50%; inactive = the rest.

Assay: cytotoxicity in HPDE-C7 cells, cell-based, fluorescence, HTS (AID 430);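 note: cells exposed to compound for 48 hours before viability readout; 0% = vehicle and 100% = reference cytotoxic drug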
Conditions: HPDE-C7 pancreatic duct cells viability, at 10 µM, active compounds read high

| Structure (SMILES) | cytotoxicity |
| --- | --- |
| COc1ccccc1CNC(=O)CN(c1ccc(C)cc1)S(=O)(=O)c1c(C)n[nH]c1C | 4.9% |
| CCOC(=O)c1sc(NC(=O)c2ccc(S(=O)(=O)N3CCOCC3)cc2)cc1C | -2.3% |
| CCOC(=O)c1[nH]c(C)c(C(=O)NCc2ccccn2)c1C | -28.2% |
| CN(C)CCCNc1ncnc2c1cnn2-c1ccccc1 | -5.5% |
| Cc1cc(-c2csc(N)n2)c(C)n1CCc1ccccc1 | 78.3% (active) |
| CCOc1ccc2ccccc2c1C(=O)N1CCN(c2ccccc2)CC1 | 50.5% (active) |
| CS(=O)(=O)N1CCC(C(=O)N2CCC(Cc3ccccc3)CC2)CC1 | 1.2% |
| CCOC(=O)c1c(N)n[nH]c1-c1ccc(OC)cc1 | 2.4% |
| Cc1nc(NC(=O)CSc2nc3cccnc3n2C2CCCCC2)sc1C | 9.2% |
| CN(C)C(=O)N1CCN(C(=O)c2ccccc2Sc2ccccc2C#N)CC1 | -6.6% |
| CS(=O)(=O)N1CCc2cc(S(=O)(=O)N3CCN(Cc4ccc5c(c4)OCO5)CC3)ccc21 | 6.1% |
| CC(C)c1nc2sc3c(SCC(=O)NCc4ccco4)ncnc3c2c2c1CCC2 | 5.7% |
| N#CC(c1nc2ccccc2nc1N1CCCC1)S(=O)(=O)c1ccccc1 (centres undefined) | -10.1% |
| O=C(Nc1nc2ccccc2[nH]1)c1ccc(F)cc1 | -12.8% |
| O=C(NC1CCCc2ccccc21)C1CCCO1 (centres undefined) | 2% |
| N#CC1=C(N)Oc2c(ccc3cccnc23)C1c1cccnc1 (centres undefined) | 62.4% (active) |
| O=C(Nc1ccc(Cl)cc1)N1CCN(c2ccc3nnc(-c4ccc(F)cc4)n3n2)CC1 | 69.6% (active) |
| Cc1nc2ccc(F)cc2cc1C(=O)NCC1CCCO1 (centres undefined) | 14.8% |
| COc1ccc2nc(NCCO)[nH]c2c1 | -13.5% |
| COc1ccc(Nc2cc(C(=O)NCCCN3CCN(C)CC3)c3ccccc3n2)c(OC)c1 | 2% |
| COc1ccc(CNC(=O)C(C#N)c2nc3ccccc3nc2N2CCCC2)cc1 (centres undefined) | -15.8% |
| O=C(CS(=O)(=O)c1ccccc1)N1CCCCCC1 | -5.2% |
| O=C(CN(C1CC1)S(=O)(=O)c1ccc(S(=O)(=O)N2CCCCCC2)cc1)Nc1ccccc1 | 7.4% |
| O=C1CC(C(F)(F)C(F)(F)C(F)(F)C(F)F)=Nc2ccccc2N1 | -21.9% |

| Structure (SMILES) | cytotoxicity |
| --- | --- |
| Nc1c(C(=O)NC2CCCC2)c2nc3ccccc3nc2n1/N=C/c1cccnc1 | 62.6% (active) |
| COc1ccc(N2CCN(CC(O)c3c[nH]c4ccc(OC)cc34)CC2C)cc1 (centres undefined) | 41.3% |
| Cc1c(C(=O)O)c2cc(O)ccc2n1-c1ccccc1 | 4.3% |
| Cc1ccc(C(=O)Nc2nc3ccccc3n2CCN2CCCC2)cc1 | 1.6% |
| COC(=O)c1ccc(OCC(=O)Nc2nn(-c3ccccc3)nc2C(N)=O)cc1 | 51.8% (active) |
| CCC(C)NC(=O)CCS(=O)(=O)c1ccc2c(c1)n(C)c(=O)c(=O)n2C (centres undefined) | -0.5% |
| O=C1c2ccccc2-c2onc3ccc(NCCCn4ccnc4)c1c23 | 20.3% |
| CN1CCN(C(CNS(=O)(=O)c2ccc(Cl)cc2)c2cccnc2)CC1 (centres undefined) | 2.1% |
| CCCCS(=O)CC(COCc1ccccc1)OC(=O)CSc1nc(C)cc(C)n1 (centres undefined) | 8.8% |
| Cc1ccc2c(c1)[nH]c1c(N3CCN(Cc4ccc5c(c4)OCO5)CC3)ncnc12 | -17.1% |
| CCOC(=O)c1sc(Nc2nc3c(OC)cccc3s2)nc1C | 63.9% (active) |
| COCCCN1C(=O)c2[nH]nc(-c3ccccc3O)c2C1c1cccc(Cl)c1 (centres undefined) | 13.3% |
| Cc1cccc2cc(CN(Cc3ccc(F)cc3)C(=O)N(C)C)c3nnnn3c12 | 5.9% |
| CCOC(=O)c1[nH]c2c(c1C)C(=O)CC(c1ccc(OCC)c(OC)c1)C2 (centres undefined) | -5% |
| COc1ccc2[nH]c(C(=O)O)c(CCC(=O)O)c2c1 | 5.8% |
| C=CCn1c(SCC(=O)NCc2ccco2)nc2sc3c(c2c1=O)CCCCC3 | 2.9% |
| Cc1cc(NC(=O)CCCS(=O)(=O)c2nc(-c3cccs3)cc(C(F)(F)F)n2)no1 | 3.6% |
| COc1cc2c(=O)n(-c3ccc(C)cc3)c(=O)n(CC(=O)c3ccc4c(c3)OCO4)c2cc1OC | 6.8% |
| COc1ccc(C2=CC(c3ccc(OC)c(OC)c3)n3nnnc3N2)c(OC)c1 (centres undefined) | 14.7% |
| O=C(CSc1nnc(-c2cnccn2)n1Cc1ccco1)c1ccccc1 | -4.8% |
| c1ccc2c(c1)[nH]c1c(N3CCCC3)ncnc12 | 0% |
| COc1cccc(N2CC(O)=C(c3nc4ccccc4c(=O)[nH]3)C2=N)c1 | 54.2% (active) |
| COc1cccc(C2=CC(c3ccc(OC)c(OC)c3OC)n3nnnc3N2)c1 (centres undefined) | -3.9% |
| CN1C(=O)c2cccc(NC(=O)Cc3ccccc3)c2C1=O | -1.7% |

| Structure (SMILES) | cytotoxicity |
| --- | --- |
| COc1ccc(C2=NOC(C(=O)NCC(C)C)C2)cc1 (centres undefined) | -14.9% |
| Cc1onc(-c2ccccc2Cl)c1C(=O)N1CCN=C1SCc1cccnc1 | -11.9% |
| Cc1cc(N2CCN(C(=O)c3ccco3)CC2)n2nc(C)c(-c3ccc(Cl)cc3)c2n1 | 14.2% |
| O=S1(=O)C=C(Sc2nnc(-c3ccccc3)o2)c2ccccc21 | 47.8% |
| C=C(C)COc1ccc2c3c(c(=O)oc2c1OCC(=C)C)CCC3 | 11.5% |
| Cc1cc(C)nc(Nc2n[nH]c(-c3ccccc3Br)n2)n1 | -1.8% |
| Cc1cc(NC(=O)CSc2nnc(Cn3c(=O)sc4ccccc43)n2-c2ccccc2C)no1 | -24.2% |
| CCOC(=O)c1ccccc1NC(=O)c1c(O)c2ccccc2n(CC)c1=O | -9.2% |
| CCCCn1c(NC(=O)c2ccc(F)cc2)c(C#N)c2nc3ccccc3nc21 | 73.6% (active) |
| O=S(=O)(NCc1cccs1)c1cccc2cccnc12 | -9.6% |
| CCN(C)c1ccc(/C=N\n2nnnc2N)cc1 | 51.3% (active) |
| Cc1cccc(-n2nnnc2SCC(=O)c2cc(C)n(CC3CCCO3)c2C)c1 (centres undefined) | -31.6% |
| Cc1csc(NC(=O)CSc2nnc(-c3ccc(S(=O)(=O)N4CCCC4)cc3)o2)n1 | -13.8% |
| Cc1ccc(NC(=O)CSc2nnc(Cn3c(=O)sc4ccccc43)n2C)cc1Cl | -0.9% |
| Cc1sc2ncn3ncnc3c2c1C | 4.8% |
| COc1ccc(-c2ccc(SCC(=O)NCc3ccco3)nn2)cc1 | -13.7% |
| O=C(Nc1c(F)cc(F)cc1Br)c1ccco1 | 0.6% |
| Clc1ccc(C2=Nn3c(nnc3-c3n[nH]c4c3CCC4)SC2)cc1 | 46.1% |
| O=C(Nc1nc2ccccc2n1CCN1CCCCC1)c1ccco1 | -1.1% |
| Cc1ccc(CCNC(=O)c2nnn(-c3cc(C)cc(C)c3)c2N)cc1 | 3.4% |
| CSc1nc2sc3c(c2c2nnnn12)CCC3 | 7.6% |
| Oc1ccc(CNc2ccccc2)c2cccnc12 | 34.7% |
| O=C(Nc1ccc(N2CCOCC2)cc1)C1CCCN(S(=O)(=O)c2ccccc2)C1 (centres undefined) | 0.2% |
| Cc1ccc(/C(O)=C2/C(=O)C(=O)N(Cc3cccnc3)C2c2ccccn2)cc1 (centres undefined) | 10.4% |

| Structure (SMILES) | cytotoxicity |
| --- | --- |
| CCNc1c2c3c(cccc3n(C)c1=O)C(=O)c1ccccc1-2 | 53.8% (active) |
| NC(=O)c1ccsc1NC(=O)COC(=O)c1ccccc1NCc1ccco1 | 0.6% |
| COc1cccc(-n2nnnc2SCC(=O)c2cc(OC)ccc2OC)c1 | -12.2% |
| CCOC(=O)Cc1nnc2c(Nc3ccc(C)cc3)nc3nonc3n12 | -35.8% |
| CCc1nc(OCCN(C)C)c2oc3ccccc3c2n1 | -12.4% |
| CCN(CC)c1ccc(-c2nn3c(-c4cccnc4)nnc3s2)cc1 | 43.2% |
| CCN(C(=O)c1coc(=O)c2ccccc12)c1cc(OC)ccc1OC | -6.4% |
| CCOC(=O)Oc1ccc2oc(=O)cc(C)c2c1 | 4.4% |
| CC(=O)Nc1ccc(S(=O)(=O)N2CCN(c3cc(C)nc4ccccc34)CC2)cc1 | 2.1% |
| ONC(=Nc1ccccc1)C(=Nc1ccccc1)NO | 0.4% |
| CCN(CC)c1ccc2c(c1)C(=O)N(C)C2=O | 11.6% |
| COc1ccc2cc(CN(Cc3ccco3)C(c3nnnn3C3CCCCC3)C(C)C)c(=O)[nH]c2c1 (centres undefined) | -35.5% |
| CC1CCc2nc(NC(=O)c3ccco3)sc2C1 (centres undefined) | -13.6% |
| CC1=C(C#N)c2nc(N)c(C#N)c(C)c2/C1=C\c1ccccc1 | 107% (active) |
| COc1ccc(NC(=O)Cn2cnc3c(cnn3-c3ccc(C)c(C)c3)c2=O)c(OC)c1 | -1.2% |
| O=C(C1=C(O)C(=O)N(c2ncccn2)C1c1ccc(Cl)c(Cl)c1)c1ccco1 (centres undefined) | 7.8% |
| CCOc1ccc(C2=Nn3c(nnc3-c3ccc(OC)cc3)SC2)cc1 | 45.9% |
| Cc1ccc(-n2ncc3c(N4CCCC4)ncnc32)c(C)c1 | -2.3% |
| c1ccc(-n2nnnc2Oc2cccc3cccnc23)cc1 | 19.3% |
| O=C(Nc1ccc(F)cc1F)c1cc(-c2ccco2)on1 | -5.3% |
| CCCSC1=N/C(=C\C=C\c2ccco2)C(=O)S1 | 61.6% (active) |
| c1csc(-c2nn[nH]n2)c1 | -3.1% |
